The list is not random: actives were taken first. Their share in the collection is about 0.86%.
TAR Tat displ = HIV-1 TAR-Tat binding disruption. HIV-1 TAR RNA, Tat peptide displacement FRET; hits give high values. z-score (no concentration beside the values). 0.6% of 100,000 active. AID 1259389; active = z-score of 3 or more in at least 2 runs
CDC25B CDK2 inh = human CDC25B-CDK2/CyclinA binding inhibition. z-score (no concentration beside the values). HTRF CDC25B-CDK2/CyclinA binding, anti-His/anti-Flag; hits give high values. 0.72% of 94,000 active. P30305+P24941; in the data active = z-score above about 3.2
* hit, by the source's call; x = no result shown; ! = not active in a repeat.

SMILES	TAR Tat displ	CDC25B CDK2 inh
COC(=O)c1c(NC(=O)c2ccccc2C(=O)O)sc2c1CCC2	1.75	0.85
COc1cc(OC)c(NC(=O)c2ccc3cccc(O)c3n2)cc1Cl	0.45	-0.18
O=C(CSc1nc(-c2ccc(Cl)cc2)nc2cc(=O)[nH]n12)Nc1ccccc1	16.8	x
COC(=O)NC1c2ccccc2Oc2ccccc21	0.32	-0.47
Cc1cccc(N2CCN([C@H]3CS(=O)(=O)C[C@@H]3S(=O)(=O)c3ccccc3)CC2)c1	-0.55	-2.11
Fc1ccc(-c2cn3c(n2)Cc2ccccc2C3)cc1	x	18*
Nc1ccc([N+](=O)[O-])cc1C(=O)Nc1ccccn1	x	-2.23
CC1=C(c2cccc(Cl)c2)S(=O)(=O)N=C1N(C)Cc1ccccc1	1.56	-6.13
CCOC(=O)C1CCN(c2nnc(-n3c(C)ccc3C)s2)CC1	-0.52	4
O=C(CSc1n[nH]c(-c2ccccc2)n1)c1ccc(Cl)cc1	x	-1.38
N#CC1=C2N=C(N)c3ccccc3N2C2=C(C(=O)CCC2)C1c1ccccc1F (stereo unspecified)	-5.18	17.9*
COc1ccccc1NC(=O)N1c2ccccc2NC2=C(C(=O)CCC2)C1c1cccs1 (stereo unspecified)	2.65	x
CCOc1ccccc1NC(=O)N1c2ccccc2NC2=C(C(=O)CCC2)C1c1cccs1 (stereo unspecified)	21.1*	x
CC1=C(C(=O)OCC2CCCO2)C(c2ccccc2C)C2=C(CC(C)(C)CC2=O)N1 (stereo unspecified)	5.05*	-5.53
CCOc1cc(C2CC(=O)N3CN(c4ccc(C)cc4)CSC3=C2C#N)ccc1O (stereo unspecified)	2.96	3.2*
CC(=O)NC1=NN(C(C)=O)C(c2ccc(C)o2)S1 (stereo unspecified)	15.9*	-2.34
COc1cccc(C2CC(=O)N3CN(c4ccc(N(C)C)cc4)CSC3=C2C#N)c1 (stereo unspecified)	-1.3	7.17*
COc1ccc(NC(=O)Nc2nnc(CC(=O)Nc3ccc(C)cc3)s2)cc1	x	5.53*
Cc1[nH]c(=O)c(C#N)c(C)c1Cc1ccc(S(=O)(=O)N2CCCC2)cc1	0.84	1.17
Cc1ccc(-c2cnnc(-n3nc(C)c4c3NC(=O)CC4c3ccc(C(=O)O)cc3)n2)cc1 (stereo unspecified)	0.9	-0.92
O=c1c2c3c(sc2nnn1CCCOc1ccccc1)CCCC3	1.46	1.03
COc1ccc(S(=O)(=O)Nc2cccnc2Oc2ccc(C)c3c2CCC3)cc1OC	x	-0.55
O=C(O)/C=C/C(=O)Nc1ccc2c(c1)C(=O)c1ccccc1C2=O	x	6.1*
Cc1nnc2sc(/C=C/c3ccco3)nn12	10.7*	-1.1
CC(C)(C)SC1CCS(=O)(=O)C1 (stereo unspecified)	1.16	-1.8
SMILES	TAR Tat displ	CDC25B CDK2 inh
O=C1c2ccccc2C(=O)c2c1ccc(C(=O)O)c2[N+](=O)[O-]	x	-0.12
Cc1ssc(=S)c1-c1ccccc1	x	5.7*
O=C(CSc1n[nH]c(-c2ccco2)n1)c1c[nH]c2ccccc12	2.51	-1.47
COC(=O)c1ccc(C(=O)OC)c(N2C(=O)c3c(C)nc4ccccc4c3C2=O)c1	15.9	1.07
CCN(Cc1ccc(F)cc1)c1cc(=O)n2nc(-c3ccccc3)sc2n1	0.76	x
CCOC(=O)c1sc(N2C(=O)c3oc4cc(C)c(C)cc4c(=O)c3C2c2cccc(O)c2)nc1C (stereo unspecified)	-2.18	1.56
CCC12CN3CC(CC)(CN(C1)C3c1cccc(OC)c1O)C2O (stereo unspecified)	0.4	0.01
CCc1nc(SCc2cc(=O)c3cccc(F)c3[nH]2)n[nH]1	-0.37	x
CC(Cc1ccc(O)c(O)c1)C(C)Cc1ccc(O)c(O)c1 (stereo unspecified)	6.16*	x
Clc1cc(Cl)c(-c2sc(Cl)cc2Cl)s1	x	-0.08
Cc1ccc([C@H]2C(C#N)=C(N)Oc3cc(C)oc(=O)c32)o1	x	-0.62
COc1cccc(C2CC(=O)N3CN(C4CCCCC4)CSC3=C2C#N)c1 (stereo unspecified)	-0.12	5.28*
O=C(NCc1ccco1)c1ccc(Cn2nc(N3CCN(c4ccc(F)cc4)CC3)ccc2=O)o1	1.43	x
COc1ccc(-c2noc(CSCC(=O)O)n2)cc1OC	0.21	1.8
CN1CSC2=C(C#N)C(c3cccc(OCc4ccccc4)c3)CC(=O)N2C1 (stereo unspecified)	-1.88	3.36*
COc1ccc(/C(C#N)=C/c2cn[nH]c2)cc1	x	-1.08
O=C(O)CSc1cccc2cccc(C(=O)O)c12	1.05	0.74
O=c1c(O)c(-c2ccc(O)c(O)c2)oc2cc(O)cc(O)c12	27.8*!	-1.91
CCOC(=O)CN1CSC2=C(C#N)C(c3ccc(F)cc3)CC(=O)N2C1 (stereo unspecified)	2.31	-0.34
O=C(OCCN1CCOCC1)c1cnn2c(C(F)(F)F)cc(-c3ccc(F)cc3)nc12	1.88	0.08
Cn1c(C(=O)N2CCN(C(=O)c3ccco3)CC2)cc2c(=O)[nH]c3ccccc3c21	0.35	18.3*
CCCC(=O)Oc1c[nH]c2ccccc12	x	-2.05
COc1cccc(C2CC(=O)N3CN(c4ccccc4)CSC3=C2C#N)c1 (stereo unspecified)	-1.48	0.82
Cc1ccc(S(=O)(=O)Nc2ccc(Cl)c3cccnc23)cc1	2.26	0.07
